High-throughput results from PubChem.
Rows were chosen to be rich in hits. Some 10% of all compounds tested hit in one or more screens of this group.
HP1b binding inh: inhibitors of HP1-beta chromodomain binding to methylated histone tails | AlphaScreen HP1-beta / biotin-H3K9me3 peptide binding | Potency, µM (highest dose often 114 µM), actives largely listed as inhibitors | 390,000 tested, 0.56% active | P83916; also: nearly all actives have a fitted effect of over 70% in size
Target sequence (P83916 whole entry, looked up): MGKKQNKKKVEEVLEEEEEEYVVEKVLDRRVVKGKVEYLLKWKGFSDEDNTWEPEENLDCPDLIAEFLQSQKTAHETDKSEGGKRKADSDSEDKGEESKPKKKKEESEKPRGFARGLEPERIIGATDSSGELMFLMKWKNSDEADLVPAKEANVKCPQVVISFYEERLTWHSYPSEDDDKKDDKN
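Compound inhibition of the preformed complex between 50 nM HP1-beta and 50 nM biotinylated H3K9me3 peptide was read by AlphaScreen. Buffer was PBS pH 7.4 with 0.01% Tween-20. Incubations ran 30 min at room temperature, with 10 ug/mL donor/acceptor beads.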
G9a inh: blocks human histone lysine methyltransferase G9a. Q96KQ7. Potency, µM (titrated, usually from 102 µM), hits mostly inhibitors. AID 504332. 350,000 tested, 8.8% active. G9a H3K9 monomethylation, AlphaScreen, 2 h; also: nearly all actives have a fitted effect of over 75% in size
Target sequence (Q96KQ7 913-1193 limits assumed): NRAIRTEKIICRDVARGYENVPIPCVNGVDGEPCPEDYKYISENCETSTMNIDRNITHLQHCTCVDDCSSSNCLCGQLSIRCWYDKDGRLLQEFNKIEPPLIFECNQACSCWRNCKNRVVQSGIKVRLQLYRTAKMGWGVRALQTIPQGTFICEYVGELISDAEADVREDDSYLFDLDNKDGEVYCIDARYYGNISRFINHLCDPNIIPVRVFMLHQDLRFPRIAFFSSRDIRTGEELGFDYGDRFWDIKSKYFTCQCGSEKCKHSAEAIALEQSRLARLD
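AlphaScreen read-out: biotin-H3K9 peptide (500 nM) methylation by 20 nM enzyme with 20 uM SAM, 2 h at room temperature after 15 min compound preincubation; anti-monomethyl H3K9 antibody plus donor/acceptor beads, 10 min dark.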
CtBP-E1A inh: blocks the CtBP interaction with E1A | AlphaScreen GST-E1A/His-CtBP binding, 1536-well; hits give low values | activity change, % (concentration not given with the values) | 340,000 tested, 0.49% active; in the data active = activity change below about -65%; inconclusive = mostly about -30% to -63%
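Steps: dispense buffer (Tris pH 8.0, NaCl 300 mM, TCEP 1 mM, BSA, Tween 20); add 5X protein mix (GST-E1A, His-CtBP, 125 nM each); pin 23 nL compound; 2 h at 37 °C, dark; add 5X beads (50 ug/mL); 1 h; read.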
Six1-Eya2 inh: Six1/Eya2 interaction inhibition; Q15475+O00167; AlphaScreen GST-Six1/His-Eya2 binding, biochemical; hits give low values; activity change, % (test concentration not listed); 360,000 tested, 0.56% active; AID 651725; in the data active = activity change below about -65%; inconclusive = mostly about -30% to -63%
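AlphaScreen with GST-Six1 and His-Eya2 (5X mix: 250 nM and 500 nM), glutathione donor and nickel acceptor beads; buffer 50 mM Tris pH 8.0, 300 mM NaCl, 1 mM TCEP; 1 h at 37 C in the dark.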
JMJD2A Tudor: inhibitors of human JMJD2A Tudor domain; Potency, µM (highest dose often 114 µM), hits mostly inhibitors; O75164; AlphaScreen JMJD2A-Tudor / H3K4me3 peptide binding; AID 504339; 390,000 tested, 4.4% active; also: nearly all actives have a fitted effect of over 50% in size
BAZ2B inh: blocks human BAZ2B; Q9UIF8; AlphaScreen BAZ2B-H3K14Ac peptide displacement; Potency, µM (top dose mostly 114 µM), most hits filed as inhibitors; 360,000 tested, 4.4% active; also: nearly all actives have a fitted effect of over 60% in size
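AlphaScreen displacement of biotin-H3(5-23)K14Ac peptide (50 nM final) from BAZ2B (50 nM final) in PBS pH 7.4, 0.01% Tween-20; complex preformed 30 min RT, then compounds (top 110 uM) 30 min RT, beads 20 min dark.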
Each line names hits and unclear results; the compound was inactive in the other large screens. Unless noted, calls follow the shape of the dose curve; as a rule, active = well fitted inhibition curve with a large enough effect; inconclusive = small, poorly fitted or top-dose-only effect; inactive = no such curve, though single readings can be large or run the other way.

Cc1cccc(C)c1OCc1nc2ccccc2c(=O)n1/N=C/c1c[nH]c2ccccc12	none
CCN1Cc2c(/C=C/c3ccccc3)nc3ccc(OC)cc3c2N(c2cccc(Cl)c2)C1	G9a inh 13µM, BAZ2B inh inconclusive (no result: CtBP-E1A inh)
CCC(C)NC(=S)Nc1ccc(F)cc1 (stereo unspecified)	G9a inh 50.1µM
Cc1nn(-c2ccc(N3CCCCC3)nn2)c(C)c1CCC(=O)NCc1ccc(OC(C)C)cc1	none (no result: CtBP-E1A inh, Six1-Eya2 inh)
O=C1S/C(=C\C=C\c2ccco2)C(=O)N1c1ccccc1	HP1b binding inh inconclusive, G9a inh 40µM, JMJD2A Tudor 10µM, BAZ2B inh 40µM
CCOCC(=O)Nc1cc(S(=O)(=O)N2CCOCC2)ccc1N1CCCCC1	HP1b binding inh inconclusive, G9a inh 7.08µM, JMJD2A Tudor 89.1µM, BAZ2B inh inconclusive
CCS(=O)(=O)N1CCN(C(C)CCc2ccccc2)CC1 (stereo unspecified)	HP1b binding inh inconclusive, G9a inh inconclusive, JMJD2A Tudor 8.9µM, BAZ2B inh inconclusive
COc1ccccc1CNC(=O)Cn1nc(C)n2cccc2c1=O	none (no result: CtBP-E1A inh, Six1-Eya2 inh)
Fc1ccc(N2CCN(c3nc(CN4CCOCC4)nc4scc(-c5ccccc5)c34)CC2)cc1	HP1b binding inh inconclusive, G9a inh 8.9µM, JMJD2A Tudor 45µM, BAZ2B inh 11µM (no result: CtBP-E1A inh)
CC1CCC(C(C)C)C(OC(=O)CSc2nccc(=O)[nH]2)C1 (stereo unspecified)	none
Cc1[nH]c2ccc(F)cc2c1CCN1C(=O)OC(C)(C)C1(C)O (stereo unspecified)	none
CC12CC3(C)CC(C)(C1)CC(C(=O)Nc1nn[nH]n1)(C2)C3	G9a inh 35.5µM, JMJD2A Tudor 50.1µM, BAZ2B inh inconclusive
Cc1ccc(C2C(C(=O)c3ccco3)=C(O)C(=O)N2c2nnc(C)s2)cc1 (stereo unspecified)	JMJD2A Tudor 79µM (no result: G9a inh)
COC(=O)C1(C(=O)OC)c2ccccc2CN(S(=O)(=O)c2ccc(C)cc2)C1CC(C)=O (stereo unspecified)	none (no result: HP1b binding inh, G9a inh, JMJD2A Tudor, BAZ2B inh)
CN1CCN(C(=S)NC(=O)/C=C/c2ccccc2Cl)CC1	G9a inh 45µM
Fc1cccc(C[n+]2csc3ccccc32)c1	G9a inh 11.2µM, JMJD2A Tudor 79.4µM, BAZ2B inh inconclusive
S=C1NC2CCCCC2N1 (stereo unspecified)	none
Cc1ccc(-n2nc3c(=O)n(C(C)C(=O)NCCC4=CCCCC4)nc(C)c3c2C)cc1 (stereo unspecified)	JMJD2A Tudor 45µM (no result: CtBP-E1A inh)
COC1(C)CC2C(CC1OC(=O)c1cc([N+](=O)[O-])cc([N+](=O)[O-])c1)C2(C)C (stereo unspecified)	HP1b binding inh inconclusive, G9a inh 13µM, Six1-Eya2 inh inconclusive, JMJD2A Tudor 25µM, BAZ2B inh 7.1µM
CCOc1cc(N2CCOCC2)c(OCC)cc1NC(=O)COc1cccc(CC)c1	G9a inh inconclusive, JMJD2A Tudor inconclusive, BAZ2B inh inconclusive (no result: CtBP-E1A inh)
Cc1nc2c3ccccc3nc(NNC(=O)CCC(=O)NCCC(C)C)n2n1	G9a inh 50µM
Cc1c(-n2c(SCC(=O)O)nnc2-c2ccccc2Br)c(=O)n(-c2ccccc2)n1C	none
CCN1CCN(c2ccc(S(=O)(=O)N3CCOCC3)cc2NC(=O)c2ccccc2SC)CC1	G9a inh 31.6µM
Clc1ccc2ccc3cccnc3c2n1	none (no result: CtBP-E1A inh)
Cn1c(=O)c(N)c2c3c(c(Br)ccc31)C(=O)c1ccccc1-2	G9a inh 4.5µM, Six1-Eya2 inh inconclusive (no result: CtBP-E1A inh)
CCOC(=O)CSc1n[nH]c(-c2ccco2)n1	JMJD2A Tudor inconclusive
Cc1nc2ccc(NC(=O)c3cc(Cl)ccn3)cc2s1	G9a inh 44.7µM, BAZ2B inh 79.4µM
O=C(Nc1cccnc1Cl)C1=NN(c2ccccc2)C(=O)CC1	none (no result: G9a inh)
Cc1ccc(S(=O)(=O)N2C3CCCCC3O[C@H]2CC(=O)c2cccs2)cc1 (stereo partly specified)	none (no result: HP1b binding inh, G9a inh, JMJD2A Tudor, BAZ2B inh)
Cc1nnc(SCc2nnc(-c3cccs3)o2)s1	none
CC(=O)ON=C1C=CC(=C(C#N)c2ccccc2)C=C1	none (no result: HP1b binding inh, G9a inh, JMJD2A Tudor, BAZ2B inh)
CC(=O)Nc1ccc(OCc2cccc(-c3nc4ccccc4c(=O)n3Cc3ccco3)c2)cc1	JMJD2A Tudor 56.2µM (no result: HP1b binding inh, G9a inh, CtBP-E1A inh, Six1-Eya2 inh, BAZ2B inh)
